Tests used:
Assay in all cases: PBM binding z-score (relative to random genomic background probes); higher = stronger binding; sequences stand for … in GC…GCGATTGACAGCGTAGAATGAAGG
[1] = tested on: FXR:RXRa (NR concentration 270 nM, RXRa partner concentration 90 nM)
Outline: (§1)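 Ligand-free nuclear receptor dimers were bound for 1 h to custom Agilent 4×180K protein-binding microarrays. Detection used antibodies against each partner (one per run). Binding z-scores rest on regression-normalized fluorescence, with random background probes as the reference.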

[2] = tested on: LXRa:RXRa (NR concentration 270 nM, RXRa partner concentration 90 nM)
Outline: as §1

[3] = tested on: LXRa homodimer (NR concentration 270 nM)
Outline: as §1

[4] = tested on: LXRb:RXRa (NR concentration 270 nM, RXRa partner concentration 90 nM)
Outline: as §1

[5] = tested on: LXRb homodimer (NR concentration 270 nM)
Outline: as §1

[6] = tested on: PPARa:RXRa (NR concentration 270 nM, RXRa partner concentration 90 nM)
Outline: as §1

[7] = tested on: PPARg:RXRa (NR concentration 180 nM, RXRa partner concentration 90 nM)
Outline: as §1

[8] = tested on: PPARg:RXRa 270nM:90nM, anti-RXR (NR concentration 270 nM, RXRa partner concentration 90 nM)
Outline: as §1

[9] = tested on: PPARg:RXRa 30nM:10nM, anti-RXR (NR concentration 30 nM, RXRa partner concentration 10 nM)
Outline: as §1

[10] = tested on: PPARg:RXRa 90nM:30nM, anti-RXR (NR concentration 90 nM, RXRa partner concentration 30 nM)
Outline: as §1

[11] = tested on: PPARg:RXRa DBDmut IVT, anti-RXR (DBD mutation: RXRa K156A/R161A, NR concentration 270 nM, RXRa partner concentration 90 nM)
Outline: as §1

[12] = tested on: PPARg:RXRa IVT, anti-PPARg (NR concentration 270 nM, RXRa partner concentration 90 nM)
Outline: as §1

[13] = tested on: PPARg DBDmut:RXRa IVT, anti-PPARg (DBD mutation: PPARg1 K132A/R137A, NR concentration 270 nM, RXRa partner concentration 90 nM)
Outline: as §1

[14] = tested on: PPARg DBDmut IVT, anti-PPARg (DBD mutation: PPARg1 K132A/R137A, NR concentration 270 nM)
Outline: as §1

[15] = tested on: PPARg homodimer (NR concentration 180 nM)
Outline: as §1

[16] = tested on: PXR:RXRa (NR concentration 270 nM, RXRa partner concentration 90 nM)
Outline: as §1

[17] = tested on: PXR homodimer (NR concentration 270 nM)
Outline: as §1

[18] = tested on: RARa:RXR (NR concentration 270 nM, RXRa partner concentration 90 nM)
Outline: as §1

[19] = tested on: RARa homodimer (NR concentration 270 nM)
Outline: as §1

[20] = tested on: RARb:RXRa (NR concentration 270 nM, RXRa partner concentration 90 nM)
Outline: as §1

Sequence | PBM binding z-score [1] | PBM binding z-score [2] | PBM binding z-score [3] | PBM binding z-score [4] | PBM binding z-score [5] | PBM binding z-score [6] | PBM binding z-score [7] | PBM binding z-score [8] | PBM binding z-score [9] | PBM binding z-score [10] | PBM binding z-score [11] | PBM binding z-score [12] | PBM binding z-score [13] | PBM binding z-score [14] | PBM binding z-score [15] | PBM binding z-score [16] | PBM binding z-score [17] | PBM binding z-score [18] | PBM binding z-score [19] | PBM binding z-score [20]
AGAATGAGGTTAAGCTCAGGGAAACAGAATACAT | 2.88 | 1.94 | -0.491 | 1.79 | -0.626 | 3.77 | 2.4 | 2.58 | 0.895 | 1.48 | 3.66 | 2.98 | 0.873 | 0.751 | -0.0277 | 1.1 | 0.0253 | 2.17 | -0.438 | 2.06
CCTACTGGGCCAAGAAAGGTCATTGATTCAGTGA | 3.31 | 4.19 | 4.12 | 3.8 | -0.225 | 4.33 | 2.63 | 3.17 | 0.919 | 2.35 | 3.49 | 3.92 | -0.232 | 0.143 | 2.98 | 5.1 | 1.18 | 5.31 | 1.75 | 3.89
GCATATAGGTAATACAACGTGAAAGTCCGATTGT | -0.622 | -0.502 | -0.205 | -0.638 | -0.368 | 0.333 | 1.02 | 0.49 | 0.28 | 0.431 | 4.04 | 2.2 | 0.468 | 0.495 | -0.277 | -0.414 | -0.12 | -0.549 | 0.219 | -0.451
GTACCAAGGTGAATCGGTCGTTGATGAGTAGGCG | 0.346 | 0.0414 | -0.326 | -0.181 | -0.693 | 1.05 | 0.567 | 0.624 | -0.427 | 0.0488 | 1.93 | 2.44 | -0.354 | -0.848 | -0.00106 | -0.262 | -0.354 | 0.293 | -0.11 | 1.67
CCTTACGGGTCACGAGGATATAGCACGACGAGCG | 6.44 | 4.11 | 0.0313 | 3.62 | -0.175 | 5.81 | 6.65 | 6.23 | 2.94 | 4.99 | 3.74 | 4.93 | 1.1 | 0.884 | 2.13 | 3.42 | -0.093 | 4.41 | 1.37 | 4.59
CCGACTGGGGCAAATGTTACCATACTCAGTACGA | 0.0667 | -0.122 | 0.0319 | 0.411 | -0.698 | 2.25 | 4.31 | 5.16 | 3.62 | 5.18 | 4.63 | 3.74 | 0.00418 | 0.212 | 0.439 | -0.402 | -0.187 | -0.273 | -0.109 | 0.683
TGAATGAGGTTAAAGATCAGAGAACGTGGCGTCG | 3.2 | 2.25 | -0.274 | 1.7 | 0.104 | 4.43 | 6.08 | 6.65 | 5.22 | 6.58 | 1.89 | 3.53 | 1.38 | 0.333 | 0.79 | 2 | 0.0576 | 3.32 | 0.124 | 1.98
CCGACTGGGGCAAAGGTTACCAGACTCAGTACGA | 1.56 | 1.7 | -0.36 | 1.99 | -1.21 | 5.91 | 10.5 | 8.66 | 8.75 | 9.25 | 4.51 | 5.88 | -0.692 | -1.09 | 0.726 | 2.48 | -0.264 | 3.64 | -0.558 | 2.66
GCTTGTAGATCAAGGTTATGAAAGACTAAGCTAA | 0.138 | 0.572 | -0.505 | 0.452 | -0.591 | 1.3 | 0.656 | 0.989 | 0.21 | 0.553 | 1.21 | 0.962 | 0.000562 | 0.0061 | 0.45 | 0.681 | -0.0933 | 0.915 | -0.0399 | 0.632
TCTTGTAGATCAATGGTTAAGAAAGCCGAAGCCT | 0.494 | 0.359 | -0.126 | -0.0354 | -0.123 | 0.608 | 0.23 | 2.48 | 3.07 | 2.99 | 1.89 | 0.567 | 0.47 | 0.225 | -0.106 | 0.039 | -0.283 | 0.142 | 0.324 | -0.236
GCTAGTTGGTCAGTACAAGGTCACACACCGGTCG | 2.58 | 2.63 | 2.97 | 2.59 | 0.352 | 3.05 | 1.38 | 1.94 | 0.146 | 1.33 | 0.892 | 2.35 | -0.0423 | 0.196 | 2.2 | 3.74 | 1.58 | 3.91 | 0.633 | 3.36
ATCTGTAGGTAAAGTTCAGTGAAAGATCGATAGA | 0.691 | 1.44 | 1.19 | 1.01 | 0.396 | 2.28 | 3.37 | 4.2 | 2.41 | 3.78 | 1.48 | 2.2 | 1.04 | 0.902 | 1.06 | 1.41 | 1.84 | 0.99 | 0.559 | 2.53
ACTAGTTGGTCAGCTGACGTCACACACAATTCGG | 0.0857 | 0.103 | -0.224 | 0.522 | 0.287 | 0.229 | 0.969 | -0.246 | -0.0374 | -0.0611 | 0.857 | 0.972 | 0.728 | 0.709 | 0.152 | 0.163 | -0.648 | 0.0415 | 0.251 | 0.952
CCGACTGGGGCATACGGTTACCATAAGCCAGCCC | -0.196 | -0.252 | -0.334 | -0.388 | -1.21 | 0.556 | 1.47 | 1.77 | 0.00419 | 1.13 | 2.5 | 2.15 | -0.604 | -1.2 | 0.276 | -0.401 | -0.646 | -0.126 | -0.0238 | 0.496
